Measurements as given in PubChem BioAssay (Tox21).
Several values for one entry are separate records, joined by “and”; a condition that tells them apart may be missing. Equal values may be shown once. Inconclusive results are not listed. A call without a number means that no potency is given here. More than one record can exist for a structure, and the calls need not agree. Activity calls are given as the source filed them. Unless noted, the call rests on the fitted dose curve; in most records, active means well fitted curve in the direction sought with a large enough effect in the repeat runs; inconclusive means weak or mixed curves; inactive means no such curve, though single readings can be large; an effect the other way counts as inactive or inconclusive.

Experiments:
[1] = qHTS assay for small molecules that induce genotoxicity in human embryonic kidney cells expressing luciferase-tagged ATAD5 (AID 651632); further: nearly all actives have a fitted effect of over 15% in size
In short: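 HEK293T cells carrying luciferase-tagged ATAD5 were given compound or DMSO vehicle and incubated 16 hr at 37C, 5% CO2. Luciferase activity was read after 30 min at room temperature with Amplite; a rise signals genotoxic stress.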

[2] = qHTS assay to test for compound auto fluorescence at 535 nm (green) in HepG2 cells (AID 720675)
[3] = qHTS assay to test for compound auto fluorescence at 590 nm (red) in HEK293 cells (AID 720679)
In short: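 HEK293 cells (2,000/well, medium with 10% dialyzed FBS) attached for 4-5 hr at 37C, received 23 nL compound and were incubated overnight at 37C, 5% CO2. Red fluorescence was then read at 540/590nm Ex/Em, referenced to Rose Bengal sodium.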

[4] = qHTS assay to test for compound auto fluorescence at 535 nm (green) in HEK293 cells (AID 720680)
[5] = qHTS assay to test for compound auto fluorescence at 590 nm (red) in HepG2 cell free culture (AID 720684)
In short: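 Compound was pinned into wells holding MEM with 10% FBS and no cells, and red fluorescence was read at Ex/Em 540/590 nm. Signal is expressed as auto fluorescence equivalency relative to Rose Bengal sodium.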

[6] = qHTS assay to test for compound auto fluorescence at 460 nm (blue) in HepG2 cell free culture (AID 720685)
In short: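 Compound (23 nL) or DMSO pinned into cell-free MEM with 10% FBS; blue fluorescence read at 405/460 nm excitation/emission, expressed as auto-fluorescence equivalency to triamterene.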

[7] = qHTS assay to test for compound auto fluorescence at 535 nm (green) in HepG2 cell free culture (AID 720686)
[8] = molecular target: Luciferin 4-monooxygenase (Photinus pyralis) (UniProt P08659); assay: qHTS assay to identify small molecule inhibitors of firefly luciferase (AID 1224835); further: series mostly up to about 120 µM; nearly all actives have a fitted effect of over 25% in size
Luciferin 4-monooxygenase (Photinus pyralis), sequence (P08659 whole entry, looked up): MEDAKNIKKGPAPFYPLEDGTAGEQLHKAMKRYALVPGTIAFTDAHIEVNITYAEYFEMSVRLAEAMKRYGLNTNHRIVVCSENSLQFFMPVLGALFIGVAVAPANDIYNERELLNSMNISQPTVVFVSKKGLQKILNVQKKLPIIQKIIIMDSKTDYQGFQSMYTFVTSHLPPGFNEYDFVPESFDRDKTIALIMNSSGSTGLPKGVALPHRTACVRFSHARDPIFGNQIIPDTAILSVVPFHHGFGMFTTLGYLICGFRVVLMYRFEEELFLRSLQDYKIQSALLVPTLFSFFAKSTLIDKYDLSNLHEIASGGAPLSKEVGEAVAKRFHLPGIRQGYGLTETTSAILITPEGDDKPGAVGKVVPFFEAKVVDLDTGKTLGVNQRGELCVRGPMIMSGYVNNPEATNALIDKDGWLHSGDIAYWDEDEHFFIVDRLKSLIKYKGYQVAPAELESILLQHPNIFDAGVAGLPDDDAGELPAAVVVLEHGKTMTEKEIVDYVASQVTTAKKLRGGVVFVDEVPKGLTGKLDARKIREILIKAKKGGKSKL
In short: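 Biochemical qHTS: compounds run as interplate titrations against purified firefly enzyme, with D-luciferin and ATP each at its KM concentration. Light output recorded by CCD imaging.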

[9] = qHTS assay to identify small molecule agonists of H2AX (AID 1224845; active means well fitted activation curve with a large enough effect in the signal ratio in the repeat runs, not every such curve was filed as active; the % refers to the signal ratio; further: potency means the concentration at half of the fitted maximal effect)
In short: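 Wild-type CHO-K1 cells, plated overnight, exposed 3hr at 37C to 15 concentrations (0.76% DMSO final). Lysed, then HTRF anti-pH2AX (S139) cryptate and anti-H2AX-d2 antibodies, 24 hr room temperature; 665/620 nm emission read.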

[10] = qHTS RealTime-Glo MT Cell Viability Assay in HEK293 cells - 32 hour (AID 1224868); further: nearly all actives have a fitted effect of over 50% in size; further: potency means the concentration at half of the fitted maximal effect
In short: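 HEK293 cells were seeded at 600 cells/well together with NanoLuc luciferase and cell-permeant prosubstrate, preincubated 5 h at 37 C/5% CO2, then given compound in DMSO by pintool. Luminescence from viable-cell prosubstrate reduction was read repeatedly over 40 h.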

[11] = A CellTox Green Cytotoxicity Assay to monitor cytotoxicity in HepG2 cells - 24 hour (AID 1224878); further: nearly all actives have a fitted effect of over 45% in size; further: potency means the concentration at half of the fitted maximal effect
In short: (§1)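 HepG2 cells, 600/well, preincubated 5 h with CellTox Green dye, then exposed to Tox21 compounds in DMSO at 37 C for up to 40 h. Dead-cell DNA fluorescence read at the indicated time point.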

[12] = A CellTox Green Cytotoxicity Assay to monitor cytotoxicity in HepG2 cells - 40 hour (AID 1224879); further: nearly all actives have a fitted effect of over 40% in size; further: potency means the concentration at half of the fitted maximal effect
In short: as §1

[13] = A CellTox Green Cytotoxicity Assay to monitor cytotoxicity in HepG2 cells - 32 hour (AID 1224883); further: nearly all actives have a fitted effect of over 50% in size; further: potency means the concentration at half of the fitted maximal effect
In short: as §1

[14] = A CellTox Green Cytotoxicity Assay to monitor cytotoxicity in HEK293 cells - 8 hour (AID 1224884); further: nearly all actives have a fitted effect of over 35% in size; further: potency means the concentration at half of the fitted maximal effect
In short: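 HEK293 cells, 600/well, were preincubated 5 hours and then exposed to compounds at 37 C for up to 40 hours. A cell-impermeant cyanine dye staining dead-cell DNA was read by fluorescence at 0, 8, 16, 24, 32 and 40 h time points.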

[15] = molecular target: Cytochrome P450 2C9 (Homo sapiens) (UniProt P11712); assay: Cytochrome P450 Family 2 Subfamily C Member 9 (CYP2C9) small molecule antagonists: luciferase reporter qHTS assay (AID 1671198); further: nearly all actives have a fitted effect of over 50% in size; further: potency means the concentration at half of the fitted maximal effect
Cytochrome P450 2C9 (Homo sapiens), sequence (P11712 whole entry, looked up): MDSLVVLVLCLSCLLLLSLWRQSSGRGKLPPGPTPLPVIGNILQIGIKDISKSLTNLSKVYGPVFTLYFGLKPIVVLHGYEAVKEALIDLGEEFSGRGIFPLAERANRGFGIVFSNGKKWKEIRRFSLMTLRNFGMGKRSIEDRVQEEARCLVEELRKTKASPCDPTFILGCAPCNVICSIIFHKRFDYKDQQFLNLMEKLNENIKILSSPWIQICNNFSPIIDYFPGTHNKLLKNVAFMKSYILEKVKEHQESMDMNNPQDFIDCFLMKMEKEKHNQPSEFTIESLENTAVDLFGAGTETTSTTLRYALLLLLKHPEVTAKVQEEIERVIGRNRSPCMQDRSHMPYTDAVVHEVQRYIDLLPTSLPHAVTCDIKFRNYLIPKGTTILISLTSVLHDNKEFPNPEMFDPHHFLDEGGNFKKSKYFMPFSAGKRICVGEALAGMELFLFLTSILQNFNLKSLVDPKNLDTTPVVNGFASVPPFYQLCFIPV
In short: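 P450-Glo proluciferin substrate with CYP2C9 enzyme; 10 min RT preincubation, then NADPH regeneration 1 h at 37C; luciferin detection reagent 20 min RT, luminescence in relative luminescence units.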

[16] = qHTS assay to identify small molecule agonists of the constitutive androstane receptor (CAR) signaling pathway - cell viability counter screen (AID 1224836); further: nearly all actives have a fitted effect of over 45% in size; further: potency means the concentration at half of the fitted maximal effect
In short: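 HepG2 cells stably carrying hCAR and a CYP2B6-2.2kb reporter were plated 4 h, then given compounds at 15 concentrations plus PK11195 (final 0.75 uM). After 23 h at 37 C, viability was read by CellTiter-Fluor fluorescence.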

[17] = qHTS assay to identify small molecule antagonists of the constitutive androstane receptor (CAR) signaling pathway - cell viability counter screen (AID 1224837); further: nearly all actives have a fitted effect of over 45% in size; further: potency means the concentration at half of the fitted maximal effect
In short: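 HepG2 cells stably carrying hCAR and CYP2B6-2.2kb reporter, stimulated with 50 nM CITCO and compounds at 15 concentrations for 23 h at 37 C. Viability measured by CellTiter-Fluor fluorescence.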

[18] = qHTS RealTime-Glo MT Cell Viability Assay in HepG2 cells - 24 hour (AID 1224867); further: nearly all actives have a fitted effect of over 50% in size; further: potency means the concentration at half of the fitted maximal effect
In short: (§2)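 HepG2 cells were seeded at 600 cells/well together with NanoLuc luciferase and a cell-permeant prosubstrate, preincubated 5 h at 37 C/5% CO2, then pin-dosed with compounds in DMSO. Nonlytic luminescence from viable cells was read at each time point.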

[19] = qHTS RealTime-Glo MT Cell Viability Assay in HepG2 cells - 16 hour (AID 1224885); further: nearly all actives have a fitted effect of over 50% in size; further: potency means the concentration at half of the fitted maximal effect
In short: as §2

[20] = qHTS assay to identify small molecule antagonists of the sonic hedgehog signaling (Shh) pathway - cell viability counter screen (AID 1259367); further: nearly all actives have a fitted effect of over 55% in size; further: potency means the concentration at half of the fitted maximal effect
In short: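 NIH/3T3-derived Gli1-Luc reporter cells, 2,000/well, plated 4 hr before compound addition, then stimulated with conditioned medium for 24 hr at 37C. Viability measured in the same wells by CellTiter-Fluor fluorescence, reagent added at 23 hr for 1 hr.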

OCC(c1ccc(Cl)cc1)c1ccc(Cl)cc1
Potency [1]: inactive | Potency [2]: inactive | outcome [3]: inactive | Potency [4]: inactive | outcome [5]: inactive | Potency [6]: inactive | Potency [7]: inactive | Potency [8]: inactive | Potency [9]: inactive | Potency [10]: 34.7 µM (active) | Potency [11]: 38.9 µM (active) | Potency [12]: 38.9 µM (active) | Potency [13]: 38.9 µM (active) | Potency [14]: 43.6 µM (active) | Potency [15]: 12.6 µM (active)

CC(c1ccccc1)(c1ccc(O)cc1)c1ccc(O)cc1
Potency [8]: inactive | Potency [16]: inactive | Potency [17]: inactive | Potency [18]: inactive | Potency [10]: 43.6 µM (active) | Potency [11]: 43.6 µM (active) | Potency [12]: 38.9 µM (active) | Potency [13]: 43.6 µM (active) | Potency [14]: inactive | Potency [19]: inactive | Potency [15]: 8.94 µM (active)

CC(C)(C)c1cc(C(C)(C)C)c(O)c(C(C)(C)C)c1
Potency [9]: 101 µM (active)

Oc1c(I)cc(I)cc1I
Potency [8]: inactive | Potency [16]: inactive | Potency [17]: inactive | Potency [9]: inactive | Potency [18]: inactive | Potency [10]: inactive | Potency [11]: inactive | Potency [12]: inactive | Potency [13]: inactive | Potency [14]: inactive | Potency [19]: inactive | Potency [20]: inactive | Potency [15]: 56.4 µM (active)

Cc1cc(C)c(C(=O)P(=O)(c2ccccc2)c2ccccc2)c(C)c1
Potency [8]: inactive | Potency [10]: 49 µM (active) | Potency [14]: inactive | Potency [20]: 54.5 µM (active) | Potency [15]: 15.9 µM (active)

N#Cc1cc([N+](=O)[O-])ccc1N
Potency [8]: inactive | Potency [9]: inactive | Potency [18]: inactive | Potency [10]: inactive | Potency [11]: inactive | Potency [12]: inactive | Potency [13]: inactive | Potency [14]: inactive | Potency [19]: inactive | Potency [15]: inactive

CCOC(=O)C(O)(c1ccc(Cl)cc1)c1ccc(Cl)cc1
Potency [1]: inactive | Potency [2]: inactive | outcome [3]: inactive | Potency [4]: inactive | outcome [5]: inactive | Potency [6]: inactive | Potency [7]: inactive | Potency [8]: inactive | Potency [16]: inactive | Potency [17]: inactive | Potency [9]: 90.7 µM (active) and 89.8 µM (active) | Potency [18]: inactive | Potency [10]: 22.1 µM (active) | Potency [11]: inactive and 38.9 µM (active) | Potency [12]: inactive and 43.6 µM (active) | Potency [13]: inactive and 43.6 µM (active) | Potency [14]: inactive | Potency [19]: inactive | Potency [15]: 10.1 µM (active) and 7.96 µM (active)

COc1cc(OC)c(OC)cc1C=O
Potency [1]: inactive | Potency [2]: inactive | outcome [3]: inactive | Potency [4]: inactive | outcome [5]: inactive | Potency [6]: inactive | Potency [7]: inactive | Potency [8]: inactive | Potency [16]: inactive | Potency [17]: inactive | Potency [18]: inactive | Potency [10]: inactive | Potency [11]: inactive | Potency [12]: inactive | Potency [13]: inactive | Potency [14]: inactive | Potency [19]: inactive | Potency [20]: 47.1 µM (active)

CN1CSC(=S)N(C)C1
Potency [1]: inactive | Potency [2]: inactive | outcome [3]: inactive | Potency [4]: inactive | outcome [5]: inactive | Potency [6]: inactive | Potency [7]: inactive | Potency [8]: inactive | Potency [16]: 4.83 µM (active) and 15.3 µM (active) | Potency [17]: 5.42 µM (active) and 7.67 µM (active) | Potency [9]: 4.48 µM (active) | Potency [18]: 17.3 µM (active) | Potency [10]: 17.3 µM (active) and 24.5 µM (active) | Potency [11]: 10.9 µM (active) and 27.5 µM (active) | Potency [12]: 12.2 µM (active) and 10.9 µM (active) | Potency [13]: 10.9 µM (active) and 21.8 µM (active) | Potency [14]: inactive | Potency [19]: inactive | Potency [20]: 3.05 µM (active) and 13.6 µM (active) | Potency [15]: 8.91 µM (active)

ClC1=C(Cl)[C@]2(Cl)[C@@H]3[C@@H](Cl)[C@H]4O[C@H]4[C@@H]3C1(Cl)C2(Cl)Cl
Potency [1]: inactive | Potency [2]: inactive | outcome [3]: inactive | Potency [4]: inactive | outcome [5]: inactive | Potency [6]: inactive | Potency [7]: inactive | Potency [8]: inactive | Potency [16]: inactive | Potency [17]: inactive | Potency [20]: inactive | Potency [15]: 39.9 µM (active)

CCN(CC)C(=O)Cl
Potency [8]: inactive | Potency [16]: inactive | Potency [17]: inactive | Potency [9]: inactive | Potency [18]: inactive | Potency [10]: inactive | Potency [11]: inactive | Potency [12]: inactive | Potency [13]: inactive | Potency [14]: inactive | Potency [19]: inactive | Potency [20]: inactive | Potency [15]: inactive

CNC(=O)Oc1cc(C)c(SC)c(C)c1
Potency [16]: inactive | Potency [17]: inactive | Potency [9]: 63.5 µM (active) | Potency [18]: inactive | Potency [11]: inactive | Potency [12]: inactive | Potency [13]: inactive | Potency [14]: inactive | Potency [19]: inactive | Potency [20]: inactive

O=C(Nc1ccccc1-c1ccc(Cl)cc1)c1cccnc1Cl
Potency [1]: inactive | Potency [2]: inactive | outcome [3]: inactive | Potency [4]: inactive | outcome [5]: inactive | Potency [6]: inactive | Potency [7]: inactive | Potency [16]: inactive | Potency [17]: inactive | Potency [9]: inactive | Potency [18]: inactive | Potency [11]: 41.2 µM (active) | Potency [12]: 46.3 µM (active) | Potency [13]: 46.3 µM (active) | Potency [14]: 46.3 µM (active) | Potency [19]: inactive | Potency [20]: inactive | Potency [15]: inactive

c1ccc2c(c1)Sc1ccccc1N2CC1CN2CCC1CC2 (stereo unspecified)
Potency [1]: inactive | Potency [2]: inactive | outcome [3]: inactive | Potency [4]: inactive | outcome [5]: inactive | Potency [6]: inactive | Potency [7]: inactive | Potency [8]: inactive | Potency [16]: 29.8 µM (active) | Potency [18]: 21.3 µM (active) | Potency [11]: 23.9 µM (active) | Potency [12]: 19 µM (active) | Potency [13]: 21.3 µM (active) | Potency [19]: 23.9 µM (active) | Potency [20]: 11.9 µM (active) | Potency [15]: inactive
